Potency data for 40 compounds are collected here from PubChem BioAssay AID720518 (National Center for Advancing Translational Sciences (NCATS), 2013).

Inconclusive results are not listed. Where a call stands in place of a potency, no number is given. Calls of active or inactive are those of the source. Calls follow the shape of the full dose curve.

A short description of the assay: qHTS for Inhibitors of Cell Surface uPA Generation: Wild-type Protective Antigen (WT-PrAg) Counterscreen for Cherry-picked Compounds. Particulars: cells, WT protective antigen toxicity counterscreen; series mostly up to 115 µM. On the technique in general: In qHTS, concentration-response curves come from the screen itself.
`C=CCn1c(SCCN2C(=O)c3ccccc3C2=O)nc2scc(-c3ccc(F)cc3)c2c1=O`: the Potency entry is “inactive”.

Regarding `Cc1nc2ccc(Br)cn2c1C(=O)N/N=C\c1ccccc1Cl`, the Potency entry was “inactive”.

On to `CCCOC(=O)CSC1=C(C#N)C(c2ccccc2Cl)CC(=O)N1` (stereo not given), for which the Potency entry is “inactive”.

As for `CC(C)OC(=O)c1ccc(N2CCN(c3ccccc3F)CC2)nc1`, the Potency entry is “inactive”.

For the compound `COc1ccc(CCNC(=O)COC(=O)CNS(=O)(=O)c2ccc(SC)c([N+](=O)[O-])c2)cc1`, the Potency result was “inactive”.

With `C=CCn1c(SCc2ccc(C(=O)NCCO)cc2)nc2ccccc2c1=O`, the Potency result is “inactive”.

For `O=[N+]([O-])c1ccc(C[n+]2cccc(O)c2)cc1`, the Potency entry is “inactive”.

With `O=C1CC(/C=C/c2ccc(Cl)cc2)=Nc2ccccc2N1`, the Potency entry is “inactive”.

Consider `Cc1nn2c(=O)cc(CSc3nc4ccccc4[nH]3)nc2s1`, for which the Potency result is “inactive”.

For `Cc1ccc(CC2CC(=O)N(c3cc(C)ccc3C)C2=O)cc1` (stereo not given), the Potency entry was “inactive”.

With `Cc1cc(-c2ccccc2)nc(N/N=C/c2ccc(N(C)C)cc2)n1`, the Potency entry is “inactive”.

In the case of `O=C(COC(=O)Cn1cnc2ccccc21)NCc1ccc(F)cc1`, the Potency result was “inactive”.

`CCOC(=O)Cc1csc(NC(=O)Nc2cccc(OC)c2)n1`: the Potency entry was “inactive”.

Take `O=c1[nH]c(=O)n(CCc2ccccc2)c(O)c1C=NC1CC1`: the Potency result was “inactive”.

As to `C=CCNC(=S)NCC=C`, the Potency result was “inactive”.

Regarding `O=C(O)CCc1nn2c3ccccc3n(CC(=O)O)c2nc1=O`, the Potency entry is “inactive”.

Consider `CN(Cc1ccc(C(C)(C)C)cc1)C(=O)Cc1ccc(S(=O)(=O)N2CCOCC2)s1`, for which the Potency result was “inactive”.

With `C[C@@]12C(=O)N(CC3CCCO3)CC(=O)N1[C@H]1c3cc(Cl)ccc3OC[C@@H]1[C@@H]2c1ccccc1` (stereo not given in full), the Potency entry is “inactive”.

For the compound `Cc1c(C(=O)N2CCN(S(=O)(=O)c3cccs3)CC2)oc2ccc(F)cc12`, the Potency entry is “inactive”.

For the compound `CCCCn1c(N)c(N(Cc2ccccc2OC)C(=O)COc2ccc(C)cc2)c(=O)[nH]c1=O`, the Potency result was “inactive”.

With `CC(C)c1ccc(C2/C(=C(\O)c3ccc4c(c3)OCCO4)C(=O)C(=O)N2CCN2CCOCC2)cc1` (stereo not given), the Potency result was “inactive”.

On to `Cc1ccc([C@H]2C(C(=O)O)=CC[C@@H](c3cccc(C)c3)N2S(=O)(=O)c2ccc(C)cc2)cc1`, for which the Potency entry was “inactive”.

Regarding `CCCn1nnc(NC(=S)NC(=O)c2ccccc2OC)n1`, the Potency result was “inactive”.

On to `COc1ccc(-c2csc(NC(C)c3nc4cc(C(=O)NCCCO)ccc4n3Cc3ccc(C)cc3)n2)cc1` (stereo not given), for which the Potency entry is “inactive”.

On to `COc1ccc(CCNC(=O)CSc2nc(N)c3c(C)c(C)oc3n2)cc1OC`, for which the Potency result is “inactive”.

Take `O=C1C[C@@H]2CCN3C(=O)CCC[C@@H]([C@H]23)[C@H]1Cc1ccccc1`: the Potency result was “inactive”.

`C=C(C)C(=O)O[C@H]1C/C(C)=C\C(=O)/C=C(\C)[C@H](O)[C@@H]2OC(=O)C(=C)[C@@H]21`: the Potency result was “inactive”.

For the compound `CC1(C)CC2(CC(c3ccccc3)Oc3cc(O)ccc32)NC(=S)N1` (stereo not given), the Potency result was “inactive”.

Consider `O=C(NCCc1ccccc1)C1CCC(=O)N(Cc2cccc(C(F)(F)F)c2)C1` (stereo not given), for which the Potency entry is “inactive”.

For the compound `COc1cc(CCC(=O)OCC(=O)NCc2ccccc2)cc(OC)c1OC`, the Potency entry is “inactive”.

Take `Cc1cc(COc2ccccc2)oc1C(=O)O`: the Potency entry was “inactive”.

As to `O=C1[C@H]2[C@@H](c3ccc(F)cc3)N3C(=O)N(c4cccc(F)c4)C(=O)[C@@]3(Cc3ccc(Cl)cc3)[C@H]2C(=O)N1C1CCCCC1`, the Potency entry was “inactive”.

On to `OCC1CCCCN1CC(O)COC(c1ccc(F)cc1)c1ccc(F)cc1` (stereo not given), for which the Potency entry is “inactive”.

For the compound `O=C(/C=C/c1cccc(F)c1)Nc1cc(S(=O)(=O)N2CCOCC2)ccc1Cl`, the Potency entry is “inactive”.

For `CC(C(=O)Nc1nccs1)c1ccc([N+](=O)[O-])cc1` (stereo not given), the Potency result was “inactive”.

On to `CN(C(=O)CCn1c(=S)oc2ccccc21)c1ccc(F)cc1`, for which the Potency entry was “inactive”.

As for `CC(=O)c1cccc(NC(=O)N2C3CCC2CC(O)(c2cccnc2)C3)c1` (stereo not given), the Potency result is “inactive”.

As to `COC(=O)CCSCC(=O)N1N=C(c2ccc(OC)cc2)CC1c1cccc(OC)c1OC` (stereo not given), the Potency result is “inactive”.

Take `Cc1cc(C)nc(NC(=O)CSc2nccc(C)n2)n1`: the Potency result was “inactive”.

As to `CC(/C=C/C1(O)C(C)CC(O)CC1(C)C)OC1OC(CO)C(O)C(O)C1O` (stereo not given), the Potency result is “inactive”.
